Rv3671c inh – inhibits the M. tuberculosis serine protease Rv3671c. P9WHR9. 320,000 tested, 0.048% active. inhibition, % at 5.96 µM. AID 2606; in the data active means inhibition above about 38%;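 further: extracellular domain of Rv3671c used as enzyme; 0% = enzyme with DMSO and 100% = no enzyme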
FBA Mtb inh – inhibitors of M. tuberculosis fructose-bisphosphate aldolase; P9WQA3; purified M. tuberculosis FBA, fluorescence read-out; inhibition, % at 1 µM; 360,000 tested, 2.3% active;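 further: 0% = vehicle and 100% = reference inhibitor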
GDH-TPI counter-1 – counter-screen for M. tuberculosis FBA inhibitors: GDH-TPI coupled enzymes; GDH-TPI coupled enzyme counterscreen, NADH absorbance; inhibition, % at 4.8 µM; 360,000 tested, 1.2% active; AID 588335; in the data active means inhibition above about 30%;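 further: 0% = DMSO wells and 100% = wells lacking the enzyme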
UGM FP inh – inhibitors of M. tuberculosis UDP-galactopyranose mutase; 320,000 tested, 0.06% active; P9WIQ1; inhibition, % at 10 µM; purified UGM, fluorescence polarization probe displacement; in the data active means inhibition above about 10%, passing the limit was not always enough
RecA intein inh – inhibitors of M. tuberculosis RecA intein splicing. 290,000 tested, 0.75% active. cell-free RecA intein splicing, fluorescence. P9WHJ3. AID 2221. inhibition, % (concentration not given with the values); in the data active means inhibition above about 30%;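 further: 0% = vehicle wells and 100% = reference inhibitor control wells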
Target sequence (P9WHJ3 whole entry, looked up): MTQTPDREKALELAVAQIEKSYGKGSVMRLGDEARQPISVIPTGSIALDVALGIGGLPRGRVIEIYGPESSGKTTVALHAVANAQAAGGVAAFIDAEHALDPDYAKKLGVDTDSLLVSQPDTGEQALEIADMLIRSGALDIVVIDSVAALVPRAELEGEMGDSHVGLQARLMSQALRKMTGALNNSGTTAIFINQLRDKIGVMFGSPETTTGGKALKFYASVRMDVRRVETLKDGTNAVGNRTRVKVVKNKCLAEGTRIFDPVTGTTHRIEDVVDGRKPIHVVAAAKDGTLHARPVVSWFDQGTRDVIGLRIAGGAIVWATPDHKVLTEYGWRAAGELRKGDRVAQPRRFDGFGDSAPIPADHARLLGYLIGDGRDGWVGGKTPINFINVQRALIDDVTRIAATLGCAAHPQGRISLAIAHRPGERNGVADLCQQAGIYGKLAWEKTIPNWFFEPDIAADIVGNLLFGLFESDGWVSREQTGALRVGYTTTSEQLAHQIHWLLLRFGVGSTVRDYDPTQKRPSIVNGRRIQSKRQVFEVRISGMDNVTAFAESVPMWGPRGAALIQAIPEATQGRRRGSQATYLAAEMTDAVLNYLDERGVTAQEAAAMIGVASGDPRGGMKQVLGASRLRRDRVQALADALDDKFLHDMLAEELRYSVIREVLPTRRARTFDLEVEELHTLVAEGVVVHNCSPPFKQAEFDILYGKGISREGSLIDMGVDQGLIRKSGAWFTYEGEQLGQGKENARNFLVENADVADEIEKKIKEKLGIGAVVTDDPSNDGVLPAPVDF
Vc quorum ag – inducers of Vibrio cholerae quorum light production without autoinducers. V. cholerae BH1578 lux reporter, luminescence, 6 h. activation, % at 18.7 µM. 350,000 tested, 0.16% active. AID 588436; in the data active means activation mostly above about 9.7%, no sharp cut-off
Mtb FBA confirm – confirmation of M. tuberculosis fructose-bisphosphate aldolase inhibitors; shares compounds with FBA Mtb inh; purified M. tuberculosis FBA, fluorescence read-out; inhibition, % at 1 µM; 5,600 tested, 78% active;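 further: 0% = vehicle wells and 100% = reference inhibitor wells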
GDH-TPI counter-2 – counter-screen for M. tuberculosis FBA inhibitors: GDH-TPI coupled enzyme inhibition; shares compounds with FBA Mtb inh; GDH-TPI coupled enzyme counterscreen, fluorescence; 5,600 tested, 81% active; inhibition, % at 1 µM; AID 652141; in the data active means inhibition above about 10%
GDH-TPI DR – GDH-TPI dose response counter-screen for Mtb FBA; shares compounds with FBA Mtb inh; IC50, µM; GDH-TPI coupled enzyme assay, fluorescence, artifact counterscreen; 170 tested, 79% active; call rule not given here
* hit, by the source's call; i = inactive; · = no result given; + = active, no number. In the library only some 4.1% were active in any assay of this set; here they are far more common. Unless noted, no stated cut-off is given here; in the data, active means inhibition above about 27%; inactive means the rest.

SMILES	Rv3671c inh	FBA Mtb inh	GDH-TPI counter-1	UGM FP inh	RecA intein inh	Vc quorum ag	Mtb FBA confirm	GDH-TPI counter-2	others
COc1ccc(-c2cn(CCC(=O)NCc3ccc(C)cc3)c(CCN)n2)cc1	-8	-2	-4	-2	1	0	·	·
COc1ccc(-c2nnc(-c3ccc(C)cc3)o2)cc1	5	62*	-2	0	3	0	7	-4
O=C1NCCN1CCN1C(=O)c2ccccc2NC1c1ccccc1 (configuration not stated)	1	72*	4	-2	-5	0	108*	91*
Cc1ccnc(NC(=O)CS(=O)(=O)Cc2ccccc2)c1	4	3	8	0	-5	i	·	·
COc1ccc(-c2nc(NC(=O)CSc3nnc(C)s3)ns2)cc1	-2	41*	10	1	1	0	5	-4
CC(=O)Oc1ccc(C(=O)Nc2cccc(-c3nnc(-c4ccco4)o3)c2)cc1	-14	0	12	0	3	0	·	·
N#CC1C=Cc2c(ccc3ccccc23)N1C(=O)c1ccccc1 (configuration not stated)	·	5	9	·	·	1	·	·
CC1(C(=O)NS(=O)(=O)c2cccc(OC(F)F)c2)CCN1C(=O)C/C=C/c1ccccc1 (configuration not stated)	·	-2	-2	·	·	0	·	·
O=C(Sc1ccccc1)c1cccc(Cn2cc(C(F)(F)F)ccc2=O)c1	1	2	-1	-2	3	1	·	·
O=C1OC(c2ccc(Br)cc2)=N/C1=C\N1CCCCC1	-13	-2	20	2	1	0	·	·
CCCCSc1nc2sc3c(c2c(=O)n1-c1ccc(OC)cc1)CCN(C)C3	·	4	22	·	9	i	·	·
Cc1ccc(CS(=O)(=O)c2ncc(Cl)c(C(=O)Nc3ccc(OC(F)F)cc3)n2)cc1	-45	3	7	0	14	-1	·	·
CC(=O)Nc1cccc(-c2cn3ccccc3n2)c1	-6	43*	8	1	-1	0	40*	41*
CCOC(=O)/C(=N\Nc1ccccc1Cl)N1CC(C)OC(C)C1 (configuration not stated)	6	2	15	-4	-5	0	·	·
COc1cccc(-c2cc3nc(-c4ccccc4)cc(N4CCN(C(=O)c5ccoc5)CC4)n3n2)c1	·	62*	-3	·	·	0	151*	102*
CNc1cncc(-c2c(OC)cccc2OC)n1	·	77*	8	·	·	i	+	+
O=C1CC(c2ccccc2)=NN1c1nc(-c2ccccc2)cs1	4	-3	4	-1	0	0	·	·
Cc1ccc(S(=O)(=O)Nc2nc3ccccc3nc2NCC2CCCO2)cc1 (configuration not stated)	-2	14	11	0	-6	i	·	·
COc1ccccc1-c1oc2ccccc2c1C#CC1(O)CCCCC1	-9	24	0	-5	·	i	·	·
CCN1CCN(c2ccc(S(=O)(=O)N3CCCCC3)cc2NC(=O)COc2cc(C)ccc2Cl)CC1	3	-2	2	5	5	-1	·	·
CN1CCN(CC(O)COc2ccc(Cl)cc2)CC1 (configuration not stated)	5	0	1	1	3	0	·	·
O=C(NCC(=O)N1CCCCCCC1)c1cccc([N+](=O)[O-])c1	12	4	17	0	·	-1	·	·
CCc1ccccc1Oc1coc2cc(O)ccc2c1=O	1	31*	15	5	-1	i	111*	75*
O=C(Nc1ccc(-c2nc3cccnc3s2)cc1)c1ccco1	-40	29*	28	-1	-2	-1	10	-2	GDH-TPI DR=3.1*
O=C(O)c1ccc(-c2ccccc2)[nH]c1=O	-3	106*	19	-4	0	i	+	+
SMILES	Rv3671c inh	FBA Mtb inh	GDH-TPI counter-1	UGM FP inh	RecA intein inh	Vc quorum ag	Mtb FBA confirm	GDH-TPI counter-2	others
CCOC(=O)C1CCCN(C(=O)c2cc3c(=O)n4ccccc4nc3s2)C1 (configuration not stated)	-4	63*	16	1	-61	i	10	-7
Nc1ccc2c(S(=O)(=O)O)cccc2c1S(=O)(=O)O	·	53*	17	·	·	-3	76*	81*
CCCC1Cc2c(sc3ncnc(N)c23)CO1 (configuration not stated)	0	28*	2	1	-2	5	142*	121*
COc1ccccc1C(=O)NCCCNc1nc2cc(C)cc(C)c2cc1C#N	·	42*	-4	·	·	0	+	146*
Cc1cc2c(cc1S(=O)(=O)N(C)Cc1ccccc1)OCC(=O)N2	8	1	4	-2	-1	0	·	·
CCOc1ccc(N2C(=O)S/C(=C\c3cc(OC)c(OC)c(OC)c3)C2=O)cc1	6	0	8	-1	0	0	·	·
Cc1cccn2c(=O)c3cc(C(=O)N4CCN(C(=O)c5ccco5)CC4)n(C)c3nc12	-13	81*	26	2	-16	i	+	+
CC1(C(=O)N(CC(=O)NC2CCCC2)C2CCCC2)CC(=O)N=C2C=CC=CN21 (configuration not stated)	12	110*	25	0	-3	i	-1	-5
CC1CCN(CC(CS(=O)(=O)c2ccc([N+](=O)[O-])cc2)N2CCC(C)CC2)CC1 (configuration not stated)	2	55*	10	3	1	0	74*	60*
Cc1c(C)c2cc(Cl)c(OCc3nn[nH]n3)cc2oc1=O	-2	55*	12	0	5	-1	92*	75*
O=C(Nc1cc(S(=O)(=O)N2CCOCC2)ccc1N1CCOCC1)c1cccs1	5	-1	6	2	·	i	·	·
N#Cc1nc(-c2ccc(F)cc2)oc1NCCN1CCOCC1	4	46*	16	0	2	0	81*	62*
Cc1cccc(NS(=O)(=O)c2c(C)[nH]c(C)c2C(=O)N2CCCC2)c1	4	1	-4	0	0	0	·	·
CC(C)Oc1cccc(NC(=O)C2(C)CCN2C(=O)C(C)C)c1 (configuration not stated)	·	-1	-9	·	·	i	·	·
Cc1ccc(S(=O)(=O)Oc2cccc([N+](=O)[O-])c2)cc1	·	1	0	·	·	i	·	·
CCN1CCN(S(=O)(=O)c2ccc(Cl)c(C(=O)NC3CCC(C)CC3)c2)CC1 (configuration not stated)	-5	4	5	-1	·	1	·	·
Cc1c(-c2cc(C(=O)O)c3ccccc3n2)cnn1C	5	97*	5	-3	-1	i	136*	113*
Cc1cc(NC(C)c2ccccc2)n2ncc(-c3ccccc3)c2n1 (configuration not stated)	3	33*	-8	0	17	i	41*	30*
COC(=O)[C@@H]1CC[C@@](C)(c2ccc(OC)cc2)C1(C)C	3	0	-9	-4	1	-4	·	·

Screens as filed in PubChem.
